Rows were chosen to be rich in hits. Some 3.6% of all compounds tested hit in one or more screens of this group.
Pf apPOL inh = Pf-apPOL inhibitors, biochemical, fluorescence | hit rate 0.25% among 210,000 | Plasmodium falciparum apicoplast DNA polymerase (apPOL) | AID 1794808, 2022 | Recombinant Pf-apPOL, molecular beacon fluorescence, 1.5 h | inhibition, % at 10 µM
mHTT-CaM PPI inh = mutant huntingtin-calmodulin interaction inhibitors – biochemical, AlphaScreen, primary screen; P42858; AlphaScreen His-mHTT/GST-CaM binding, luminescence; inhibition, % at 15 µM; hit rate 3.6% among 190,000; AID 1671202, 2021;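 also: 0% = both proteins with DMSO and 100% = one protein alone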
Numbers without * were called inactive; . = no result given; ! = a repeat was not active. Rule as the data show it: active = inhibition above about 50%; inactive = the rest.

SMILES | Pf apPOL inh | mHTT-CaM PPI inh
O=C(COc1ccccc1F)Nc1nnc(COc2cccc3ccccc23)o1 | -140 | 56*
Cn1c(=O)c2c(nc(NCc3ccco3)n2Cc2ccc(Cl)c(Cl)c2)n(C)c1=O | -9 | 4
CC(=O)NCC(=O)N(C)C(C(=O)Nc1ccc2c(c1)OCO2)c1ccccc1 (configuration not stated) | -2 | 5
C=CCSc1nnc2c(n1)OC(c1cc(OC)c(OC)c(OC)c1)Nc1ccccc1-2 (configuration not stated) | -3 | -5
COc1cccc(C2C3=C(Nc4ncnn42)c2ccccc2OC3c2ccccc2F)c1 (configuration not stated) | 7 | 5
COc1cccc2cc(C(N)=O)c(=Nc3ccc(O)cc3)oc12 | -4 | 99*
CC1C(=NO)C(C)C(c2ccc(N(C)C)cc2)NC1c1ccc(N(C)C)cc1 (configuration not stated) | -11 | 76*
N=C1SCCN1CC(=O)c1ccc(Br)cc1 | 1 | 6
COc1ccc(-c2cc3ccccn3c2)c(OC)c1 | -3 | 75*
CC(C)c1ccc(N2CC(C(=O)NCc3ccccc3)CC2=O)cc1 (configuration not stated) | -12 | 5
Cc1ccc(NC(=O)c2csc(-c3ccc(C)n3C)n2)cc1 | -6 | 60*
O=C(Nc1ncn[nH]1)c1ccccc1O | -11 | 99*!
COc1cc(/C=C(\C#N)c2nc3ccc(C)cc3[nH]2)ccc1OCC(=O)O | -2 | 11
CCCc1nc2cccnc2n1C1CCN(C(=O)CCc2ccc(OC)cc2)C1 (configuration not stated) | -5 | 11
Fc1cccc(CN2CCc3nc(N4CCN(c5ccccc5F)CC4)ncc3C2)c1 | 3 | 3
COc1cccc(C2c3sc(=O)[nH]c3SC3C4CCC(C4)C23)c1O (configuration not stated) | -6 | 49
CCOc1ccc(NC(=O)Nc2nnc(Cc3ccc([N+](=O)[O-])cc3)s2)cc1 | 3 | -4
O=C(Nc1nc2ccc([N+](=O)[O-])cc2s1)c1cc(Cl)ccc1Cl | -2 | 1
Cc1ccc(Cn2nc(C)c(NC(=O)c3noc4c3CCCCC4)c2C)cc1 | -1 | 15
O=C1NN(c2ccccc2)C(=O)/C1=C/c1cccc(OCCOc2ccc([N+](=O)[O-])cc2)c1 | 3 | 27
O=C(NCc1ccc(F)cc1)c1csc(-c2cccnc2)n1 | -4 | 13
CC(=O)N1CCC2(CC1)N=C(c1ccccc1O)CC(c1ccc(C)cc1C)N2 (configuration not stated) | -5 | 58*
Cc1ccc(C(=O)Nc2cccc(-c3nc4ncccc4o3)c2)c(Cl)c1 | -2 | 53*
Cc1ccc(S(=O)(=O)CCC(=O)Nc2cc(C)ccn2)cc1 | 2 | -2
O=C(NCc1ccc(F)cc1)N1CCC(N2CCN(Cc3ccccc3)C2=O)CC1 | -5 | 9
SMILES | Pf apPOL inh | mHTT-CaM PPI inh
Cc1nn(C)c(C)c1CNC(=O)C1CCN(c2nnc3ccc(Cl)cn23)CC1 | 0 | 0
Cc1ccc(C2=NC3(CCCCCC3)N(CC(=O)Nc3ccc(F)cc3)C2=O)cc1 | -5 | -4
Cc1nc2c(C(=O)NC3CCCC3)c[nH]n2c(=O)c1Cc1ccc(Cl)cc1 | 9 | 55*
CN(C)Cc1c(O)ccc2c1OC(=Cc1cccc(Cl)c1)C2=O | 10 | 11
Cn1c(=O)c(N2CCN(C(=O)Cc3cccc(F)c3)CC2)nc2ccccc21 | -2 | 12
C[C@H]1[C@@H](NC(=O)c2ccc(Cl)c(C(F)(F)F)c2)CC[C@@]23CCCN2C(=O)CCC[C@@H]13 | 0 | 16
O=Cc1cc(Cc2ccccc2)cc(Br)c1O | -3 | 100*
COc1ccc(-c2c(O)c3ccc(O)cc3oc2=O)cc1 | 1 | 0
COCCCN1COc2ccc3c(=O)c(-c4ccccc4OC)c(C(F)(F)F)oc3c2C1 | -3 | -1
CCOC(=O)Oc1ccc2c(c1)C(C)=CC(C)(C)N2 | -7 | 9
Cc1ccccc1-n1c(SCC(N)=O)nc(O)cc1=O | -4 | -1
COc1c(Cl)cc(Cl)cc1C1C(C#N)=C(N)Oc2n[nH]c(-c3cccs3)c21 (configuration not stated) | 0 | 74*
O=C(O)c1cc(C23CC4CC(CC(C4)C2)C3)ccc1O | 19 | 9
CCc1onc(C)c1C1CCCN1C(=O)NC1CCCCC1 (configuration not stated) | -5 | -6
COc1ccccc1CNC(=O)c1nc(-c2ccc(C)cc2)n2c1CCCCC2 | -1 | 61*
CCCCOC(=O)C1=CN(C)S(=O)(=O)N=C1C | 4 | -28
C=CCn1c(N=Cc2ccc(Cl)cc2)nc2ccccc21 | 0 | 1
COc1cc2c(cc1OC)C(COc1ccccc1OC)N(C(=O)C(C)C)CC2 (configuration not stated) | 0 | 9
O=C(Cc1ccc(Cl)cc1)NCc1cccs1 | -4 | -4
N#CC1=C(N)OC2=C(C(=O)CC(c3ccccc3)C2)C1c1cccc(F)c1 (configuration not stated) | -7 | 10
Cc1cc(NCc2ccc([N+](=O)[O-])cc2)ccc1Br | -2 | 58*
COc1ccc(C=C2Oc3c(ccc4c3CN(Cc3ccccn3)CO4)C2=O)cc1 | -31 | 100*
O=C(CCC(=O)N1CCN(Cc2csc(-c3ccccc3)n2)CC1)c1ccccc1 | -9 | 20
COc1ccc(CCNC(=O)NC2CC(=O)N(C3CC3)C2)cc1 (configuration not stated) | -4 | -8
CCCC(=O)N1CCCC(c2ccnc(-c3ccc(F)cc3)n2)C1 (configuration not stated) | -6 | 2
SMILES | Pf apPOL inh | mHTT-CaM PPI inh
COCCNC(=O)c1cncc(-c2ccc(F)cc2)c1 | 4 | -3
CC(=O)Nc1ccc(-n2c(CCC(=O)O)ccc2-c2ccccc2)cc1 | -7 | 0
COc1ccc(OCC(=O)NCCC2CCN(C(=O)c3ccccc3)CC2)cc1 | -3 | 48
O=C(O)c1[nH]c2ccc(Cl)cc2c1CC(=O)N1CCN(c2cccc(Cl)c2)CC1 | -4 | 63*
O=C(COc1ccc(Cl)cc1Cl)NC1CC(O)C(CO)C1 (configuration not stated) | -10 | -10
Clc1ccc(OCCN2CCOCC2)cc1 | 82* | 5
CCn1ccc(C(=O)N2CC(c3nc(C4CC4)no3)C3(CCN(C)CC3)C2)n1 (configuration not stated) | -4 | 1
COc1ccccc1NC1=CC(=NS(=O)(=O)c2ccc(C)cc2)c2ccccc2C1=O | 5 | 93*
CC(=O)N(C)CC(=O)N1N=C(c2ccc(C)c(C)c2)CC1c1ccccc1 (configuration not stated) | -2 | 54*
CC(=O)c1ccc(OCc2cn(CC(=O)c3ccc(O)cc3)nn2)cc1 | 11 | 4
COc1cccc(N2CCN3c4ccccc4CC(C(=O)NC(C)C)C3C2)c1 (configuration not stated) | -2 | 32
COc1c(C(=O)N2CCOCC2)sc2cccc(F)c12 | 0 | 11
COc1ccc(C(=O)Nc2c3c(nn2-c2cccc(C)c2)CSC3)cc1OC | -4 | 45
Cc1ccc(-c2nc3cc(C)ccn3c2NC(=O)C(Cl)Cl)cc1 | -1 | 57*
CC(=O)N1CCCN(C(=O)Nc2ccc(C)cc2)CC1 | -1 | -1
COc1cc(/C=C(\C#N)c2[nH]nc(N)c2C#N)ccc1O | 10 | 54*!
